# Bioassay records (PubChem)
# Most compounds without a hit are left out; they make up all but 8% or so of the library.
# HCV inh: blocks hepatitis C virus | Huh7.5.1 HCVcc-Cre infection, luciferase reporter, 44 h | Potency, µM (titrated, usually from 41.8 µM), inactives show at the top dose activity change, negative = inhibition, hits mostly inhibitors | 340,000 compounds, 3.4% hits; active = well fitted inhibition curve with a large enough effect; inconclusive = small, poorly fitted or top-dose-only effect, or another doubt; inactive = no such curve, though single readings can be large or run the other way; also: potency is read from the fitted curve at half-maximal effect; % is scaled to controls: 0 for no effect and ±100 for the full control effect
#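 Luciferase read-out (15 sec integration) after a 15 min room-temperature substrate step quantifies HCVcc-Cre infection. Cells, 1,000 per well, had compound added 4 h post-plating, then virus at ~0.5 moi, and were cultured 44 h.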
# HCMV inh: human cytomegalovirus inhibition; 410,000 compounds, 4.5% hits; activity change, negative = inhibition, % at 57.5 µM; HFF cells, HCMV-luciferase reporter, 72 h; active compounds read low; in the data active = activity change below about -60%; inconclusive = no clear call, values can overlap the other calls; inactive = above about -39%; also: % is scaled to controls: 0 for no effect and ±100 for the full control effect
#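 Inhibition of viral replication was scored as loss of reporter luminescence in HFFs infected with HCMV-luciferase (MOI 1 PFU/cell) for 72 h; compounds tested at 2 doses, normalized to buffer and Salinomycin controls.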
# SARS PLpro yeast: blocks SARS-CoV papain-like protease in a yeast assay; S. cerevisiae expressing SARS-CoV PLpro, growth rescue; Potency, µM (titrated, usually from 32.9 µM), for the others: top-dose activity, positive = growth rescue, actives largely listed as activators; 330,000 compounds, 0.19% hits; calls by dose curve; also: potency is read from the fitted curve at half-maximal effect; 0% is about no effect; nearly all actives have a fitted effect of over 55% in size
# Lassa entry inh: inhibitors of Lassa virus binding or cell entry; 300,000 compounds, 1.2% hits; Lassa virus pseudotype entry inhibition, cell reporter; Potency, µM (highest dose often 37.9 µM), for the others: at the top dose activity change, negative = inhibition, hits mostly inhibitors; AID 540256; calls by dose curve; tested in HEK293 cells; also: potency is read from the fitted curve at half-maximal effect; % is scaled to controls: 0 for no effect and ±100 for the full control effect; nearly all actives have a fitted effect of over 50% in size
# Marburg entry inh: blocks Marburg virus binding to or entry into cells. Marburg virus pseudotyped entry inhibition, cell reporter. Potency, µM (highest dose often 37.8 µM), for the others: at the top dose activity change, negative = inhibition, usual class: inhibitors. 300,000 compounds, 1.8% hits. AID 540276; calls by dose curve; tested in HEK293 cells; also: potency is read from the fitted curve at half-maximal effect; % is scaled to controls: 0 for no effect and ±100 for the full control effect
# FMDV inh: blocks foot and mouth disease virus; 410,000 compounds, 1.2% hits; FMDV antiviral cell-based qHTS; Potency, µM (top dose mostly 57.9 µM), for inactives: at the top dose activity change, negative = inhibition, most hits filed as inhibitors; calls by dose curve; tested in HEK293T cells; also: read-out not given here; potency is read from the fitted curve at half-maximal effect; % is scaled to controls: 0 for no effect and ±100 for the full control effect; nearly all actives have a fitted effect of over 45% in size
# Numbers without * were called inactive; ? = inconclusive; · = not tested or not shown; [ ] = dose if it differs, or a comment.
SMILES,HCV inh,HCMV inh,SARS PLpro yeast,Lassa entry inh,Marburg entry inh,FMDV inh
CCc1sc(C(C2C(=O)CC(C)(C)CC2=O)C2C(=O)CC(C)(C)CC2=O)cc1[N+](=O)[O-],26%,107,0%,1%,?,7.9µM*
Cc1ccc2c(c1)N(C)/C(=C/c1cccc[n+]1CCO)S2,?,-97*,-1%,·,·,?
CCOc1ccc(S(=O)(=O)N2CCCC(C(=O)NCc3ccncc3)C2)cc1C (stereo not drawn),?,-76*,3%,-9%,?,-12%
CCN(C(=O)c1cc2c(=O)n(CC)c3ccccc3c2s1)c1cccc(C(F)(F)F)c1,·,7,·,-9%[46.1 µM],4%[46.1 µM],?
CCOC(=O)C(C)N1C(=O)S/C(=C/c2cc(C)n(-c3ccncc3)c2C)C1=O (stereo not drawn),10µM*,-12,-2%,·,·,-9%
CCOc1ccc(CN2CCN(C(=O)c3cccc4ccccc34)CC2)cc1,7.1µM*,?,-1%,·,·,?
C=CCn1c(SCc2nc3scc(-c4ccccc4)c3c(=O)[nH]2)nnc1-c1ccccc1F,-18%,-15,?,-9%,?,28µM*
CCOc1ccc(C2=Nn3c(nnc3-c3ccccc3OC)SC2)cc1,?,-94*,-4%,0.023µM*,0.29µM*,-26%
Cc1ccc(CNC(=O)c2nc(S(=O)(=O)Cc3ccc(C)cc3)ncc2Cl)cc1,·,19,·,?,?,-50%
Cc1cccc(C(=O)N[C@H](C(=O)Nc2nc(C)cs2)C(C)C)c1,-4%,47,8%,2%,10%,-10%
COc1cc(C=O)ccc1OCCCOc1ccccc1C(=O)O,-13%,26,1%,?,?,8.9µM*
O=C(C1=C(c2ccccc2)C(=O)c2ccccc2C1=O)c1ccccc1,10µM*,-99*,11%,2.6µM*,?,10µM*
CNC(=O)[C@@H]1C[C@@H](NCc2cccc(Oc3ccccc3)c2)CN1C(C)C,·,·,·,·,·,-13%
Cn1c(C(=O)N2CCN(c3ccc(Cl)cc3)CC2)cc2c(=O)[nH]c3ccccc3c21,?,9,1%,-20%,?,-8%
CCc1ccccc1Nc1nn2c(=O)c3ccc(C(=O)NCc4cccs4)cc3nc2s1,·,?,1%,-29%[46.1 µM],·,-2%
Cn1c(-c2ccccn2)[n+](C)c2ccccc21,-12%,-13,1%,8%[46.1 µM],20%[46.1 µM],28%
N#CC(C#N)=c1ccc2c(c1)N1C3=C(CCCC3)CC3CCCCC31N=2 (stereo not drawn),0%,-95*,1%,11%,-16%[46.1 µM],40µM*
C[C@]12CCCC3=CC(=O)C=C[C@@]31Oc1ccccc1C(=O)C2,·,6,·,·,·,·
CCc1nc(N)c(C#N)c(-c2ccccc2OC)c1C,-1%,-3,-2%,?,-3%,?
Fc1ccc(NC(=S)Nc2cccc3ccccc23)cc1F,?,-71*,-6%,·,·,6%
CCOc1ccc(OCC)c(NC(=O)CCC(=O)N2CCOc3ccccc32)c1,·,-11,·,18%[46.1 µM],-2%[46.1 µM],-2%
CCC(=O)Oc1ccc(C2Nc3ccccc3-c3nnc(SC)nc3O2)cc1 (stereo not drawn),·,-5,·,-4%[46.1 µM],-15%[46.1 µM],-23%
CCOc1ccc(NC(=O)CN2CCCC2c2cccs2)cc1S(=O)(=O)N1CCCC1 (stereo not drawn),11µM*,-92*,-2%,·,·,7%
CC1=C(C(=O)Nc2ccc([N+](=O)[O-])cc2)C(c2cccc(C(F)(F)F)c2)NC(=S)N1c1ccccc1 (stereo not drawn),?,-98*,-1%,?,?,-16%
Cc1cc(C)cc(-n2ccnc2SCC(=O)Nc2ccc3c(c2)OCO3)c1,·,?,·,-16%[46.1 µM],·,?
SMILES,HCV inh,HCMV inh,SARS PLpro yeast,Lassa entry inh,Marburg entry inh,FMDV inh
CCCCCCc1cc2cc(C(=O)Nc3ccc(OC)cc3)c(=O)oc2cc1O,?,-61*,25%,-1%,?,?
CC(C)(C)C(=O)CSc1nc2ccsc2c(=O)n1Cc1ccccc1Cl,·,-21,·,27%[46.1 µM],·,-4%
CC(=O)N1CCCc2cc(S(=O)(=O)N(C)CC(=O)Nc3ccc(C)cc3C)ccc21,·,-26,·,-3%[46.1 µM],·,-28%
COc1ccccc1CN1CCN(Cc2nc(-c3ccc(C)cc3)oc2C)CC1,?,70,-2%,·,·,-24%
CCCCCN=c1ccn(Cc2ccccc2)c2ccccc12,·,·,·,·,·,40µM*
COc1cccc(C2(CC(=O)N3CCN(c4ccccn4)CC3)CC(=O)N(C3CCCC3)C2=O)c1 (stereo not drawn),·,·,·,·,·,-1%
CC(Sc1n[nH]c(=O)[nH]c1=O)C(=O)OCc1ccccc1 (stereo not drawn),15%,12,·,-5%,-11%,-3%
O=C1c2[nH]nc(-c3ccccc3O)c2C(c2ccc(Cl)cc2)N1CCc1ccccc1 (stereo not drawn),·,-95*,·,?,?,?
COc1ccc(OC)c(NS(=O)(=O)c2ccc(Cl)nc2)c1,15%,0,-1%,14%,-9%,0%
O=C(O)C(Cc1ccnc2ccccc12)=NO,16%,18,·,9%[46.1 µM],29%,-17%
O=C(CNC(=O)c1ccccc1O)N/N=C/c1cc(Br)ccc1OC(=O)/C=C/c1ccco1,?,-74*,32%,5.6µM*,?,-30%
COC(=O)c1[nH]c2ccc(Br)cc2c1NC(=O)CN1CCN(C2CCCCC2)CC1,11µM*,13,-1%,?,6.5µM*,32µM*
Cn1cc(C(=O)O)c(=O)c2cc(S(=O)(=O)N3CCCCC3)ccc21,·,53,·,-17%[46.1 µM],·,-3%
CC(CN1CCc2nnc(CNC(=O)c3cccc(F)c3)n2CC1)c1ccccc1 (stereo not drawn),·,·,·,·,·,-6%
Cc1nc(C(=O)N(Cc2cc3ccc(F)cc3nc2N2CCC(O)CC2)CC2CCCO2)cs1 (stereo not drawn),·,·,·,·,·,7%
CC(C)c1cccc(-c2nc3c(Nc4ccccc4)nccc3[nH]2)c1,·,-17,·,·,·,·
CCOC(=O)c1c(-c2ccc(C)cc2)csc1NC(=O)CCN1CC(C)OC(C)C1 (stereo not drawn),-27%,1,-60%,?,?,28µM*
S=C(N/N=C/c1ccccc1Cl)Nc1ccccc1,-5%,6,?,?,-19%,9%
Fc1ccc(-c2nc3cnccn3c2NC2CCCC2)cc1,14µM*,-19,-1%,·,·,-26%
O=S(=O)(c1ccccc1)N1CCN=C1SCc1ccc(Cl)c(Cl)c1,?,-74*,-14%,?,?,-24%
O=C(Cc1coc2ccc3ccccc3c12)NCc1ccccc1,10µM*,-7,3%,-19%,?,12%
C#CCCC[C@@H]1OC(=O)CNC(=O)C([C@@H](C)CC)NC(=O)[C@@H]2CCCN2C(=O)C([C@@H](C)CC)OC(=O)[C@H](Cc2ccccc2)N(C)C(=O)[C@H](C(C)C)NC(=O)C1(C)C (stereo partly drawn),·,?,·,·,·,-24%
Cc1cccc(Cn2c(CNS(=O)(=O)c3ccc(C(C)C)cc3)nc3cccnc32)c1,·,-18,·,-4%[46.1 µM],·,35%
